Assay results as given in PubChem BioAssay (NCI).
The panel holds about 79,000 compounds, 15% with a hit somewhere; the sample as a whole holds those more often. The source made the active and inactive calls. Cut-off read from the data, not from the text of the source: active = growth inhibition above about 70%; inactive = the rest.

Legend:
[1] = NCI Yeast Anticancer Drug Screen. Data for the rad50 strain (AID 155);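 note: 0% = growth of vehicle-only cultures of the same strain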; settings: S. cerevisiae rad50 strain growth inhibition, active compounds read high
In short: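 Cells are treated with compound, grown, and their growth is then scored against vehicle-only cultures of the same repair-deficient yeast strain.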

[2] = NCI Yeast Anticancer Drug Screen. Data for the mec2-1 strain (AID 157); settings: S. cerevisiae mec2-1 strain, active compounds read high
In short: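 Compounds were applied to mec2-1 yeast cells. Their growth was then compared with that of vehicle-treated cultures to give growth inhibition.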

[3] = NCI Yeast Anticancer Drug Screen. Data for the sgs1 mgt1 strain (AID 161);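 note: 0% = growth of cultures given vehicle only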; settings: S. cerevisiae sgs1 mgt1 strain, active compounds read high
In short: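 This yeast growth screen uses a strain with defined DNA-repair lesions; compound-treated growth is compared with vehicle-treated growth.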

[4] = NCI Yeast Anticancer Drug Screen. Data for the cln2 rad14 strain (AID 165);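 note: 0% = growth equal to vehicle treated cultures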; settings: S. cerevisiae cln2 rad14 strain, active compounds read high
In short: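 Strain: cln2 rad14 yeast, altered in cell cycle control and DNA damage repair. Read-out: growth inhibition vs vehicle.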

[5] = NCI Yeast Anticancer Drug Screen. Data for the bub3 strain (AID 167); settings: S. cerevisiae bub3 mutant strain, active compounds read high
In short: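 Part of a panel of yeast mutants defective in DNA damage repair or cell cycle regulation. Each strain is grown with compound, and inhibition is calculated relative to solvent-treated cultures.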

[6] = NCI Yeast Anticancer Drug Screen. Data for the mlh1 rad18 strain (AID 175); settings: S. cerevisiae mlh1 rad18 strain growth inhibition, active compounds read high
In short: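 A repair-deficient yeast strain is exposed to test compound, and growth is scored relative to vehicle-treated controls.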

[7] = at 5.0 µM (retest, dose inferred, filed as 0.5)
[8] = at 50.0 µM (retest, dose inferred, filed as 5.0)

Measured: growth inhibition

CCN(CC)c1ccc(NC(C(=O)c2ccccc2)c2ccc3c(c2)OCO3)cc1 (configuration not stated)
inactive: [1]; [7] -23% | [1]; [8] -26% | [1]; at 50.0 µM 27.2% | [2]; [7] -3% | [2]; [8] 5% | [2]; at 50.0 µM 32.7% | [3]; [7] -23% | [3]; [8] 14% | [3]; at 50.0 µM 46.1% | [4]; [7] -1% | [4]; [8] -10% | [4]; at 50.0 µM -8.35% | [5]; [7] 3% | [5]; [8] 14% | [5]; at 50.0 µM 25.9% | [6]; [7] -4% | [6]; [8] 12% | [6]; at 50.0 µM 42.5%

Cc1ccnc(NCCN(C)C)c1
active: [1]; at 50.0 µM 98.5% | [2]; at 50.0 µM 98.2% | [3]; at 50.0 µM 97.5% | [4]; at 50.0 µM 98.3% | [5]; at 50.0 µM 99.3% | [6]; at 50.0 µM 98.7%
inactive: [1]; [7] 2% | [1]; [8] -1% | [2]; [7] 1% | [2]; [8] 4% | [3]; [7] 3% | [3]; [8] 1% | [4]; [7] -6% | [4]; [8] 1% | [5]; [7] -1% | [5]; [8] -2% | [6]; [7] -1% | [6]; [8] -1%

Oc1ccccc1C1CCCCC1
active: [1]; at 50.0 µM 88.5% | [2]; at 50.0 µM 84.3% | [3]; at 50.0 µM 96.1% | [5]; at 50.0 µM 73.2% | [6]; at 50.0 µM 93.2%
inactive: [1]; [7] 1% | [1]; [8] 38% | [2]; [7] 3% | [2]; [8] 17% | [3]; [7] 0% | [3]; [8] 47% | [4]; [7] 4% | [4]; [8] -10% | [4]; at 50.0 µM 46.6% | [5]; [7] -9% | [5]; [8] 6% | [6]; [7] 4% | [6]; [8] 46%

O=C1C=CC(=O)c2c(O)c(N3CCN(CCOCCO)CC3)c(Br)c(O)c21
active: [1]; [8] 96% | [1]; at 50.0 µM 88.3% | [2]; [8] 98% | [2]; at 50.0 µM 88.6% | [3]; [8] 97% | [3]; at 50.0 µM 89.7% | [4]; [8] 96% | [4]; at 50.0 µM 86.4% | [5]; [8] 96% | [5]; at 50.0 µM 85.9% | [6]; [8] 98% | [6]; at 50.0 µM 86.5%
inactive: [1]; [7] 15% | [2]; [7] 13% | [3]; [7] 18% | [4]; [7] 17% | [5]; [7] 25% | [6]; [7] 16%

O=C(CCl)[O][Bi]([O]C(=O)CCl)([c]1ccccc1)([c]1ccccc1)[c]1ccccc1
inactive: [1]; [7] 10% | [1]; [8] 51% | [1]; at 50.0 µM 13% | [2]; [7] 11% | [2]; [8] 58% | [2]; at 50.0 µM 15.7% | [3]; [7] 32% | [3]; at 50.0 µM -8.4% | [4]; [7] 26% | [4]; [8] 59% | [4]; at 50.0 µM 5.75% | [5]; [7] 31% | [5]; at 50.0 µM 10.2% | [6]; [7] 17% | [6]; at 50.0 µM 23.1%
active: [3]; [8] 83% | [5]; [8] 85% | [6]; [8] 71%

CCCCCCCCCCCCCCSC(=N)N
inactive: [1]; at 50.0 µM 66.3% | [2]; [7] 65% | [3]; at 50.0 µM 45.5% | [4]; [7] 41% | [4]; at 50.0 µM 54.5%
active: [1]; [7] 99% | [1]; [8] 95% | [2]; [8] 97% | [2]; at 50.0 µM 98.5% | [3]; [7] 100% | [3]; [8] 95% | [4]; [8] 95% | [5]; [7] 100% | [5]; [8] 96% | [5]; at 50.0 µM 98.7% | [6]; [7] 95% | [6]; [8] 96% | [6]; at 50.0 µM 97.7%

CC(=O)OC1=Cc2ccccc2C(c2ccccc2)c2ccccc21 (configuration not stated)
inactive: [1]; [7] -10% | [1]; [8] 29% | [1]; at 50.0 µM 14.3% | [2]; [7] -3% | [2]; [8] 31% | [2]; at 50.0 µM 9.55% | [3]; [7] 2% | [3]; [8] 18% | [3]; at 50.0 µM 16.5% | [4]; [7] 20% | [4]; [8] 37% | [4]; at 50.0 µM 10.7% | [5]; [7] 8% | [5]; [8] 20% | [5]; at 50.0 µM 14.3% | [6]; [7] 11% | [6]; [8] 53% | [6]; at 50.0 µM 18.3%

Nc1ccc2nnnn2c1
inactive: [1]; [7] 0% | [1]; at 50.0 µM 24.5% | [2]; [7] -2% | [2]; [8] 19% | [2]; at 50.0 µM 38% | [3]; [7] 9% | [3]; at 50.0 µM 46.8% | [4]; [7] 3% | [4]; [8] 27% | [4]; at 50.0 µM 31.2% | [5]; [7] 10% | [5]; at 50.0 µM 5.8% | [6]; [7] 14%
active: [1]; [8] 72% | [3]; [8] 76% | [5]; [8] 78% | [6]; [8] 91% | [6]; at 50.0 µM 70.5%

O=c1[nH]c(CN2CCCCC2)nn1-c1ccccc1
inactive: [1]; [7] -1% | [1]; [8] 3% | [1]; at 50.0 µM 8.25% | [2]; [7] 0% | [2]; [8] 3% | [2]; at 50.0 µM 10.1% | [3]; [7] -1% | [3]; [8] 1% | [3]; at 50.0 µM 9.75% | [4]; [7] 4% | [4]; [8] -1% | [4]; at 50.0 µM 69.4% | [5]; [7] 0% | [5]; [8] -4% | [5]; at 50.0 µM 14.6% | [6]; [7] -2% | [6]; [8] 1% | [6]; at 50.0 µM 2.45%
